Inconclusive results are not listed. The source made the active and inactive calls. Unless noted, calls come from the whole dose curve; as a rule, active = well fitted curve in the direction sought with a large enough effect in the repeat runs; inconclusive = weak or mixed curves; inactive = no such curve, though single readings can be large; an effect the other way counts as inactive or inconclusive.
Columns and labels:
[1] = qHTS assay to identify small molecule agonists of the estrogen receptor alpha (ER-alpha) signaling pathway in the presence of an antagonist - cell viability counter screen (AID 1259386);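 note: cells exposed to compounds for 22 h at 37 °C before the viability read; nearly all actives have a fitted effect of over 30% in size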; note: potency is the fitted concentration of half-maximal effect
Outline: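 Cells are starved of estrogens for 5 days in charcoal-stripped serum, seeded for 24hr and co-treated with ICI-182,780 (10.0nM final) and test compounds. After 22hr at 37C, viability is read as CellTiter-Fluor fluorescence.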

[2] = qHTS assay to identify small molecule agonists of the progesterone receptor (PR) signaling pathway - cell viability counter screen (AID 1346799; calls by dose curve; note: nearly all actives have a fitted effect of over 45% in size)
Outline: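 Viability was scored by ATP luminescence (CellTiter-Glo, 30 min, room temperature) in the same wells used for the reporter readout, after 16 hr compound exposure of PR-UAS-bla HEK293T cells.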

[3] = qHTS assay to identify small molecule antagonists of the TGF-beta/Smad signaling pathway - cell viability counter screen (AID 1346824); note: nearly all actives have a fitted effect of over 50% in size; note: potency is the fitted concentration of half-maximal effect
Outline: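 Cytotoxicity counter-screen run in the same wells as the beta-lactamase Smad reporter read: CellTiter-Glo luminescence after 30 min at room temperature. HEK 293T SBE-bla cells had 5 hr compound exposure at 37 C with TGF-beta1 (0.25 ng/mL stock).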

[4] = qHTS assay to identify small molecule agonists of the TGF-beta/Smad signaling pathway (AID 1346859; active = well fitted activation curve with a large enough effect in the signal ratio in the repeat runs, not every such curve was filed as active; the % refers to the signal ratio; note: series mostly up to about 77 µM)
Outline: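 Dual-wavelength fluorescence (460/530 nm emission) quantified beta-lactamase expression under the Smad binding element in HEK 293T cells following 5 hr compound treatment at 37 C.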

[5] = biological target: Thyrotropin-releasing hormone receptor (Homo sapiens) (UniProt P34981); assay: qHTS assay to identify small molecule antagonists of the thyrotropin-releasing hormone receptor (TRHR) signaling pathway (AID 1346877; active = well fitted inhibition curve with a large enough effect in the repeat runs, not every such curve was filed as active; note: series mostly up to about 51 µM)
Thyrotropin-releasing hormone receptor (Homo sapiens), sequence (P34981 whole entry, looked up): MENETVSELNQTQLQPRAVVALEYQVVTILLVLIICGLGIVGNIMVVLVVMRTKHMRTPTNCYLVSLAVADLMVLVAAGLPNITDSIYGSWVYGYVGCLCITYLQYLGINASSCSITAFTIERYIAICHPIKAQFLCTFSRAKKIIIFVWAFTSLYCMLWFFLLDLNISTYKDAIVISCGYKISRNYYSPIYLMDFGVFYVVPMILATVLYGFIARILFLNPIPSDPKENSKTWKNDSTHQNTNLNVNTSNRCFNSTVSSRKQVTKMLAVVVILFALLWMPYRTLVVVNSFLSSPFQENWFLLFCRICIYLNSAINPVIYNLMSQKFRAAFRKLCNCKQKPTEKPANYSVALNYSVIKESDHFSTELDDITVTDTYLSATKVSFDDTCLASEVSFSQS
Outline: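 Cells (TRHR-HEK293) are plated and kept 18 h at 37 °C/5% CO2. A calcium-sensitive dye is added for 2 h, compound follows for 5 min at room temperature, and TRH is then given at 1 nM final.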

[6] = Human pregnane X receptor (PXR) small molecule agonists, qHTS cell viability counter screen (AID 1346977); note: nearly all actives have a fitted effect of over 50% in size; note: potency is the fitted concentration of half-maximal effect
Outline: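 HepG2 cells stably carrying the PXR-Luc reporter are cultured with 5% charcoal-stripped FBS and treated with compounds for 24hr. CellTiter-Fluor is added at 23hr and fluorescence is read after 1hr.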

[7] = Caspase-3/7 induction in HepG2 cells by small molecules, qHTS assay (AID 1346978); note: nearly all actives have a fitted effect of over 15% in size; note: potency is the fitted concentration of half-maximal effect
Outline: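 Caspase-3/7 induction was measured by Caspase-Glo 3/7 luminescence (30 min, room temperature) after a 17 hr compound exposure of wild-type HepG2 cells seeded at 2,000 per well and pre-incubated 5 hr.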

[8] = Caspase-3/7 induction in CHO-K1 cells by small molecules, qHTS cell viability counter screen (AID 1346979); note: nearly all actives have a fitted effect of over 35% in size; note: potency is the fitted concentration of half-maximal effect
Outline: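 Seeding: 1,500 CHO-K1 cells/well. Rest: 5hr, 37C. Treatment: compounds in DMSO, 16hr. Read: CellTiter-Fluor, 1hr, fluorescence.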

[9] = Caspase-3/7 induction in CHO-K1 cells by small molecules, qHTS assay (AID 1346980); note: nearly all actives have a fitted effect of over 15% in size; note: potency is the fitted concentration of half-maximal effect
Outline: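 Luminescent Caspase-Glo 3/7 read (30min, room temperature) quantified apoptosis induction. Cells were wild-type CHO-K1, treated with compound for 17hr at 37 C and 5% CO2.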

[10] = Caspase-3/7 induction in HepG2 cells by small molecules, qHTS cell viability counter screen (AID 1346981); note: nearly all actives have a fitted effect of over 30% in size; note: potency is the fitted concentration of half-maximal effect
Outline: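 Steps: seed 2,000 HepG2 cells per well; incubate 5 hr at 37 C; pin-add compounds in DMSO; incubate 16 hr; add CellTiter-Fluor; after 1 hr at 37 C and 5% CO2, read fluorescence.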

[11] = biological target: Nuclear receptor subfamily 1 group I member 2 (Homo sapiens) (UniProt O75469); assay: Human pregnane X receptor (PXR) small molecule agonists, qHTS assay (AID 1346982); note: nearly all actives have a fitted effect of over 35% in size; note: potency is the fitted concentration of half-maximal effect
Nuclear receptor subfamily 1 group I member 2 (Homo sapiens), sequence (O75469 whole entry, looked up): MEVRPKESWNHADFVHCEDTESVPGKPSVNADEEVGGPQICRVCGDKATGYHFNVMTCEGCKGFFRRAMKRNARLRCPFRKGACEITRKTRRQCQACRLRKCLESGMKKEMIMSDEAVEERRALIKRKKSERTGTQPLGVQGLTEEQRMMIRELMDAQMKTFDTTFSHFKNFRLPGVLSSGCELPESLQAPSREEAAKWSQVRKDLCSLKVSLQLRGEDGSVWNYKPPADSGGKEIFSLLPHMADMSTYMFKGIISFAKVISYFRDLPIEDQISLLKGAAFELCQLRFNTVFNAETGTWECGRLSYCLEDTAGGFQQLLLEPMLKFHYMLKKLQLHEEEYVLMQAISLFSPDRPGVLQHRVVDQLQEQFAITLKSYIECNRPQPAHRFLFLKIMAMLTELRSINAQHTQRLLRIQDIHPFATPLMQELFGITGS
Outline: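 Agonist mode qHTS: PXR-Luc HepG2 cells plated 5 hr before DMSO-dissolved compounds were pinned in, cultured 24 hr at 37 C, 5% CO2; ONE-Glo luminescence readout.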

[12] = biological target: Cytochrome P450 2D6 (Homo sapiens) (UniProt P10635); assay: Cytochrome P450 Family 2 Subfamily D Member 6 (CYP2D6) small molecule antagonists: luciferase reporter qHTS assay (AID 1671196); note: nearly all actives have a fitted effect of over 50% in size; note: potency is the fitted concentration of half-maximal effect
Cytochrome P450 2D6 (Homo sapiens), sequence (P10635 whole entry, looked up): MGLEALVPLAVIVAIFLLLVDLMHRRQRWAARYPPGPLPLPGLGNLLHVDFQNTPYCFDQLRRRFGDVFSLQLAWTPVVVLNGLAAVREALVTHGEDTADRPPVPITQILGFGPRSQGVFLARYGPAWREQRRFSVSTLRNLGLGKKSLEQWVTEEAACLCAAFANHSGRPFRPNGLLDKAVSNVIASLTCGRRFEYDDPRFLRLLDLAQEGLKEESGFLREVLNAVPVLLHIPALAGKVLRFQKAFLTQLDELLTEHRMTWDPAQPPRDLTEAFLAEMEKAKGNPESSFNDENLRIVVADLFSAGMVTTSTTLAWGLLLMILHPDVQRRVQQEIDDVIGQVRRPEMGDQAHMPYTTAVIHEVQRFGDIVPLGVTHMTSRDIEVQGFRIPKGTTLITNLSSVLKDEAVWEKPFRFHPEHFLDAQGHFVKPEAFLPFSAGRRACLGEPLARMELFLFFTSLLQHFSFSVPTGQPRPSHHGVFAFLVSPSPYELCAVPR
Outline: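 P450-Glo format: CYP2D6 converts a proluciferin substrate to luciferin in an NADPH-driven reaction lasting 1 h at room temperature. Light output, proportional to CYP2D6 activity, reflects interference by test chemicals.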

[13] = qHTS assay to identify small molecule antagonists of the progesterone receptor (PR) signaling pathway - cell viability counter screen (AID 1346798); note: nearly all actives have a fitted effect of over 50% in size; note: potency is the fitted concentration of half-maximal effect
Outline: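 Viability was determined by ATP-based luminescence (CellTiter-Glo) in PR-UAS-bla HEK293T cells cultured in 2% charcoal-stripped serum and incubated 16 hr with compounds under R5020 stimulation.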

[14] = qHTS assay to identify small molecule agonists of the TGF-beta/Smad signaling pathway - cell viability counter screen (AID 1346829); note: nearly all actives have a fitted effect of over 45% in size; note: potency is the fitted concentration of half-maximal effect
Outline: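 CellTiter-Glo luminescence readout; SBE-bla HEK 293T cells, overnight plating, compound 5 hr at 37 C/5% CO2, then bla substrate 2 hr RT, then CellTiter-Glo 30 min RT.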

[15] = biological target: Thyrotropin-releasing hormone receptor (Homo sapiens) (UniProt P34981); assay: qHTS assay to identify small molecule agonists of the thyrotropin-releasing hormone receptor (TRHR) signaling pathway (AID 1346891; calls by dose curve;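 note: HEK293 cells expressing TRHR with calcium dye readout; series mostly up to about 58 µM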)
Outline: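 Kinetic fluorescence (3 min, 1 s intervals) reported intracellular calcium after compound transfer onto TRHR-Hek293 cells pre-loaded with dye for 2 h at 37 °C.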

[16] = biological target: Nuclear receptor subfamily 1 group I member 2 (Rattus norvegicus) (UniProt Q9R1A7); assay: Rat pregnane X receptor (rPXR) activation by small molecules, qHTS assay (AID 1346983); conditions: rPXR luciferase reporter cells, One-Glo luminescence, 24 h; max activation: hits give high values; note: nearly all actives have a fitted effect of over 20% in size
Nuclear receptor subfamily 1 group I member 2 (Rattus norvegicus), sequence (Q9R1A7 whole entry, looked up): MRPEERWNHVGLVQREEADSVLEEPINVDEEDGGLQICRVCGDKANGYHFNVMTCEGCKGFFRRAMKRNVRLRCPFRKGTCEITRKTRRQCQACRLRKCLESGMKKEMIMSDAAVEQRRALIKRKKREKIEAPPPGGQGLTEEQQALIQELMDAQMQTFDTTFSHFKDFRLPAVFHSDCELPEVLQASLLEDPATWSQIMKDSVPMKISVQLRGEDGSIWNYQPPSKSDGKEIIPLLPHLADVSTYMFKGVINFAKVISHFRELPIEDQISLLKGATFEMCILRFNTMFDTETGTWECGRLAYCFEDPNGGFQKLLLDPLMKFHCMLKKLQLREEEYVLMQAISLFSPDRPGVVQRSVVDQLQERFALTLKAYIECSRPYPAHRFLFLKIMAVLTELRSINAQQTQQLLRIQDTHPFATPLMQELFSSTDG
Outline: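 Luminescent readout (One-Glo luciferase, 30 min room temperature) followed 24 hr compound treatment at 37 C of rPXR cells plated 2,000 per well and preincubated 5hr; qHTS format with compounds delivered in DMSO.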

[17] = biological target: Progesterone receptor (Homo sapiens) (UniProt P06401); assay: qHTS assay to identify small molecule agonists of the progesterone receptor (PR) signaling pathway (AID 1346784; calls by dose curve; note: nearly all actives have a fitted effect of over 30% in size)
Progesterone receptor (Homo sapiens), sequence (P06401 whole entry, looked up): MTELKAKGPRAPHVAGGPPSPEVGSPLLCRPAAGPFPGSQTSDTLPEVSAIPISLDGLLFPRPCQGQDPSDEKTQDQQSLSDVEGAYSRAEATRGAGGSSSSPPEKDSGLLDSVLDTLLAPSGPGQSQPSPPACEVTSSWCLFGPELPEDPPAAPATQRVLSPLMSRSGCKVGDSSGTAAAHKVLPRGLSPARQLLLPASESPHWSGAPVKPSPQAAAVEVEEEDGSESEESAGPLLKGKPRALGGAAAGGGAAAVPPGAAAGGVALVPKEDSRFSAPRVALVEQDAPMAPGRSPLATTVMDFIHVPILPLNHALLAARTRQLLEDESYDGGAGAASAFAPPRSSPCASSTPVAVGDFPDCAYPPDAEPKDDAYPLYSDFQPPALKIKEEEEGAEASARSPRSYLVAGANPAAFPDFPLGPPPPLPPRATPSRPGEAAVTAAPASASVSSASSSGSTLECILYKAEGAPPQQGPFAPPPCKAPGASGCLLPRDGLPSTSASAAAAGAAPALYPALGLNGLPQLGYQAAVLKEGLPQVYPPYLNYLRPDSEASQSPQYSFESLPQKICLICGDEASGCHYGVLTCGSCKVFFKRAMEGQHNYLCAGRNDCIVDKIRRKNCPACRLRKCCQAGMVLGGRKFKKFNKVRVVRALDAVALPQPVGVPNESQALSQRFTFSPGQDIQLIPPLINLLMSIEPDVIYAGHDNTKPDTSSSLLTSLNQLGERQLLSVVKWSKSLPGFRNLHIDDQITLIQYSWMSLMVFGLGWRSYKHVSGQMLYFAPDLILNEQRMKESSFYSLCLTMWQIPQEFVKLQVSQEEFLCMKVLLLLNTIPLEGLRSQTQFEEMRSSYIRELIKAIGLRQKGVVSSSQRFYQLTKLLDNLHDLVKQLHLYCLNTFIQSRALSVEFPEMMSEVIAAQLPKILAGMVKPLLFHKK
Outline: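 The screen uses PR-UAS-bla HEK 293T cells in charcoal-stripped serum (2%). Compounds are applied for 16 hr at 37C after a 6 hr pre-incubation, and reporter activity is detected with a FRET beta-lactamase substrate after 2 hr at room temperature.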

[18] = biological target: Nuclear receptor subfamily 1 group I member 2 (Homo sapiens) (UniProt O75469); assay: Human pregnane X receptor (PXR) activation by small molecules, qHTS assay (AID 1346985); note: nearly all actives have a fitted effect of over 40% in size
Outline: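 DPX-2 cells (HepG2 co-transfected with a PXR response element and a CYP3A4-promoter luciferase construct) were seeded at 2,000 per well, rested 5 hr at 37C, then exposed to DMSO-dissolved compounds for 24 hr. Activation was read as luciferase luminescence.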
% is set by controls: 0 for no effect and ±100 for the full control effect.

CC(C)(C)C(=O)OCOC(=O)C1N2C(=O)CC2S(=O)(=O)C1(C)C (stereo not drawn)
inactive: Potency [1] | Potency [2] | Potency [3] | Potency [4] | Potency [5] | Potency [6] | Potency [7] | Potency [8] | Potency [9] | Potency [10] | Potency [11] | Potency [12]

CCCCCCCC[P+](CCCCCCCC)(CCCCCCCC)CCCCCCCC
active: Potency [1] 2.71 µM | Potency [13] 15.3 µM | Potency [3] 21.7 µM | Potency [14] 17.3 µM | Potency [6] 2.42 µM | Potency [8] 5.42 µM | Potency [10] 13.6 µM | Potency [11] 2.42 µM | Potency [12] 0.141 µM
inactive: Potency [5] | Potency [15]

CCN(CC)CCNC(=O)c1c(C)[nH]c(/C=C2\C(=O)Nc3ccc(F)cc32)c1C
inactive: Potency [3] | Potency [14] | Potency [4] | Potency [5] | Potency [15] | Potency [9] | max activation [16] -11.9%
active: Potency [1] 2.98 µM | Potency [13] 11.9 µM | Potency [6] 11.9 µM | Potency [7] 26.6 µM | Potency [8] 13.3 µM | Potency [10] 10.6 µM

Clc1ccc2n[nH]nc2c1
inactive: Potency [1] | Potency [13] | Potency [3] | Potency [14] | Potency [4] | Potency [5] | Potency [15] | Potency [6] | Potency [7] | Potency [8] | Potency [9] | Potency [10] | Potency [11]

Cc1oc(-c2ccccc2)nc1CCC(=O)c1ccc(CC2SC(=O)NC2=O)cc1 (stereo not drawn)
active: Potency [8] 21.1 µM
inactive: Potency [17] | Potency [13] | Potency [3] | Potency [5] | Potency [15] | Potency [7] | Potency [9] | Potency [11] | Potency [12]

O=C(O)c1cc(O)c2c(c1)C(=O)c1cccc(O)c1C2=O
active: Potency [6] 25.1 µM | Potency [8] 35.4 µM | Potency [10] 44.6 µM
inactive: Potency [17] | Potency [13] | Potency [2] | Potency [3] | Potency [14] | Potency [7] | Potency [9] | Potency [11] | Potency [12]

Cc1[nH]nc2c1N=C(c1ccccc1Cl)c1cc([N+](=O)[O-])ccc1N2
active: Potency [1] 27.3 µM | Potency [14] 4.36 µM | Potency [6] 13.7 µM | Potency [7] 17.2 µM | Potency [8] 21.7 µM | Potency [9] 19.3 µM | Potency [10] 19.3 µM | Potency [11] 6.11 µM

CCCC(c1cc(C(C)(C)C)c(O)cc1C)c1cc(C(C)(C)C)c(O)cc1C
inactive: Potency [5] | Potency [15] | Potency [9]
active: Potency [1] 61.9 µM | Potency [13] 22 µM | Potency [3] 24.8 µM | Potency [14] 24.8 µM | Potency [6] 17.4 µM | Potency [7] 24.6 µM | Potency [8] 13.9 µM | Potency [10] 22 µM | Potency [11] 1.96 µM

CCOC(=O)/C=C(C)/C=C/C=C(C)/C=C/c1c(C)cc(OC)c(C)c1C
inactive: Potency [17] | Potency [2] | Potency [3] | Potency [14] | Potency [6] | Potency [7] | Potency [9] | Potency [10] | max activation [16] -4.32% | Potency [18]

CC(=O)S[C@@H]1CC2=CC(=O)CC[C@]2(C)[C@H]2CC[C@@]3(C)[C@@H](CC[C@@]34CCC(=O)O4)[C@H]12
inactive: Potency [1] | Potency [3] | Potency [14] | Potency [5] | Potency [15] | Potency [6] | Potency [7] | Potency [9]
active: Potency [13] 24.3 µM

O=C1c2ccccc2Cc2ccccc21
inactive: Potency [17] | Potency [13] | Potency [2] | Potency [3] | Potency [14] | Potency [5] | Potency [15] | Potency [6] | Potency [7] | Potency [12]
active: Potency [8] 30.9 µM | Potency [11] 27.5 µM

COc1ccc(C(=O)/C(Br)=C\C(=O)O)cc1
inactive: Potency [17] | Potency [13] | Potency [3] | Potency [14] | Potency [4] | Potency [5] | Potency [15] | Potency [7] | max activation [16] -6.96% | Potency [18]
active: Potency [6] 61.1 µM | Potency [8] 54.5 µM | Potency [11] 21.7 µM | Potency [12] 63.3 µM

c1cc(C(c2ccc(OCC3CO3)cc2)c2ccc(OCC3CO3)cc2)ccc1OCC1CO1 (stereo not drawn)
active: Potency [8] 61.1 µM | Potency [11] 27.3 µM
inactive: Potency [1] | Potency [13] | Potency [12]

CN(C)c1ccc(C2(c3ccc(N(C)C)cc3)OC(=O)c3cc(N(C)C)ccc32)cc1
inactive: Potency [1] | Potency [2] | Potency [3] | Potency [14] | Potency [4] | Potency [5] | Potency [15] | Potency [6] | Potency [10] | Potency [11] | Potency [12]

CC[C@H]1O[C@]2(CC[C@@H]1C)C[C@@H]1C[C@@H](C/C=C(\C)C[C@@H](C)/C=C/C=C3\CO[C@@H]4[C@H](O)C(C)=C[C@@H](C(=O)O1)[C@]34O)O2
inactive: Potency [5] | Potency [15]
active: Potency [1] 68 µM | Potency [13] 68 µM | Potency [14] 54.5 µM | Potency [6] 27.1 µM | Potency [7] 30.4 µM | Potency [8] 17.1 µM | Potency [9] 13.6 µM | Potency [10] 42.9 µM | Potency [11] 6.06 µM

Source: PubChem BioAssay (Tox21)
